phage Ecoli inh – E. coli growth loss with phage present. growth absorbance. inhibition, % at 11.9 µM. 0.26% of 360,000 active; in the data active = inhibition above about 11%
E coli growth-1 – reduces bacterial viability in AddAB counter-screen; E. coli V3065 growth, OD600 absorbance, 18 h; AID 449728; 0.27% of 330,000 active; inhibition, % at 11.9 µM;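 active = inhibition above the campaign's mean inhibition across all tested compounds plus 3 SD, cut at about 9.9% in these data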;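 also: uninfected addAB+ strain grown without phage in ampicillin broth; 0% = DMSO wells and 100% = ciprofloxacin 0.95 µg/ml wells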
AddAB inh – less growth of phage-infected E. coli with AddAB | 0.29% of 330,000 active | E. coli expressing H. pylori AddAB, absorbance growth | inhibition, % at 11.9 µM | AID 435030; in the data active = inhibition above about 12%;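 also: 0% = vehicle wells of infected cells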
E coli growth-2 – E. coli growth inhibition. Escherichia coli growth, OD600, 23 h; hits give low values. OD600 absorbance (test concentration not listed). 0.21% of 330,000 active. AID 1053175;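 active = OD600 absorbance below the run mean of sample wells minus 3.6 SD, in any replicate, cut at about 0.56 in these data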
Tat export inh – E. coli Tat transport inhibition; E. coli MC4100 TorA-mCherry Tat export, fluorescence; inhibition, % at 10 µM; 0.036% of 340,000 active; AID 488895;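 active = mean replicate inhibition at least 50% and at least half of replicates individually reaching 50%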;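 also: exported cargo escapes ClpAP degradation while cytoplasmic cargo is degraded and loses fluorescence; 0% = median of neutral control wells and 100% = median of NaSCN control wells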
AddAB conf – growth loss of T4-infected E. coli expressing H. pylori AddAB, confirmed; shares compounds with AddAB inh; E. coli V3065 expressing H. pylori AddAB, T4 phage, OD; T4 phage with gene 2 nonsense mutations; inhibition, % at 11.9 µM; 64% of 880 active;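 active = mean inhibition above a set limit taken from the earlier primary screen, cut at about 13% in these data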;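 also: higher means less bacterial growth since AddAB block lets phage replicate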
RecBCD counter – counter-screen: growth loss of RecBCD+ E. coli with mutant T4 phage; shares compounds with AddAB inh; E. coli V66 + mutant T4 phage, OD growth; inhibition, % at 11.9 µM; 73% of 880 active; AID 488955;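 active = mean inhibition above the mean of solvent-only control wells plus 3 SD, cut at about 4% in these data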;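 also: optical density read after an 18 h incubation at 37 °C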
bact viab count – counter-screen: bacterial growth inhibition | bacterial viability, absorbance (AddAB counterscreen) | inhibition, % at 11.9 µM | AID 488956 | 35% of 880 active | shares compounds with AddAB inh; in the data active = inhibition above about 25%
Numbers without * were called inactive. This is a sample that favours compounds with a hit; in the whole collection about 0.51% have one here.

Results for CC(NC(=O)NC1CCCCC1)C(c1cccs1)N1CCN(C)CC1 (centres undefined) ?
phage Ecoli inh: 1; E coli growth-1: 8; AddAB inh: 85*; E coli growth-2: 0.73; Tat export inh: -13; AddAB conf: 1; RecBCD counter: 0; bact viab count: -4

How did O=[N+]([O-])c1ccc(/C=N/NS(=O)(=O)c2ccc(Cl)cc2)o1 do in these assays?
phage Ecoli inh: 8; E coli growth-1: 22*; AddAB inh: 96*; Tat export inh: 5; AddAB conf: 101*; RecBCD counter: 7.7*; bact viab count: 43*

What do the screens show for `Cc1cc(Nc2ccccc2)nc(NCc2ccccc2)n1`?
phage Ecoli inh: 4; E coli growth-1: 4; AddAB inh: 4; E coli growth-2: 0.6; Tat export inh: 0

Results for Nc1nc(N)c2cc([N+](=O)[O-])ccc2n1 ?
phage Ecoli inh: 4; E coli growth-2: 0.6; Tat export inh: 2

Results for CCCS(=O)(=O)N1CCC(C(=O)NCc2ccccc2Cl)CC1 ?
phage Ecoli inh: 6; E coli growth-1: 7; AddAB inh: 12*; E coli growth-2: 0.73; Tat export inh: -5; AddAB conf: 14*; RecBCD counter: 5.8*; bact viab count: 12

What do the screens show for `COc1ccc(OCC(=O)NN=Cc2ccc(O[C@@H]3O[C@H](CO)[C@@H](O)[C@H](O)[C@H]3O)cc2)cc1`?
E coli growth-2: 0.69

How did C=CCn1c(O)c(N=Nc2ccccc2)c2ccccc21 do in these assays?
phage Ecoli inh: 4; E coli growth-1: -4; AddAB inh: -2; Tat export inh: -1

How did CN1CCCCCC1=Nc1ccc([N+](=O)[O-])cc1 do in these assays?
phage Ecoli inh: 4; E coli growth-1: 1; AddAB inh: 3; E coli growth-2: 0.67; Tat export inh: -3

Results for CC(=NO)c1ccccn1 ?
E coli growth-2: 0.7

What do the screens show for `Cc1ccc(OCC(=O)N2CCc3ccccc32)c([N+](=O)[O-])n1`?
phage Ecoli inh: 8; E coli growth-1: 19*; AddAB inh: 24*; E coli growth-2: 0.67; Tat export inh: 4; AddAB conf: 46*; RecBCD counter: 5.4*; bact viab count: 43*

How did CCN1CC2C3C(=O)N(C)C(=O)C3[C@](C)(C1=O)N2C(=O)c1ccc(Cl)cc1 (some centres undefined) do in these assays?
E coli growth-2: 0.69

What do the screens show for `Cc1ccc(-n2nc(C)c(C=NNC(=O)c3cccnc3)c2Cl)cc1`?
E coli growth-2: 0.67

Results for CCOC(=O)N/N=C\c1ccc([N+](=O)[O-])o1 ?
phage Ecoli inh: 6; E coli growth-1: 26*; AddAB inh: 31*; Tat export inh: inconclusive; AddAB conf: 98*; RecBCD counter: 13*; bact viab count: 29*

How did Nc1ccccc1SCc1cn2cccnc2n1 do in these assays?
phage Ecoli inh: 3; E coli growth-1: 1; AddAB inh: 3; E coli growth-2: 0.73; Tat export inh: 0

Results for Cc1ccc(/C=C2\C(=O)Nc3ccccc32)o1 ?
phage Ecoli inh: 17*; E coli growth-1: 19*; AddAB inh: 62*; E coli growth-2: 0.51*; Tat export inh: 3; AddAB conf: 98*; RecBCD counter: 14*; bact viab count: 44*

How did COc1ccc(-c2nnc(NC(=O)c3ccc(F)cc3)o2)cc1 do in these assays?
phage Ecoli inh: 4; E coli growth-1: 5; AddAB inh: 15*; E coli growth-2: 0.55; Tat export inh: 7; AddAB conf: 17*; RecBCD counter: 12*; bact viab count: 5

What do the screens show for `CCc1cccc(NC(=O)CCCSc2nc3ccccc3[nH]2)c1`?
phage Ecoli inh: 5; E coli growth-1: 6; AddAB inh: 12*; E coli growth-2: 0.65; Tat export inh: -18; AddAB conf: 3; RecBCD counter: 3; bact viab count: 1

How did Cc1cc(N/N=C/c2ccc([N+](=O)[O-])o2)nc2ccccc12 do in these assays?
phage Ecoli inh: 7; E coli growth-1: 32*; AddAB inh: 50*; Tat export inh: -1; AddAB conf: 43*; RecBCD counter: 4.9*; bact viab count: 13

How did CS(=O)(=O)N(CC(=O)NN=Cc1cc([N+](=O)[O-])ccc1Cl)c1ccccc1 do in these assays?
E coli growth-2: 0.72

Results for COc1cccc(NC(=O)Nc2ccc(C)c(Cl)c2)c1 ?
phage Ecoli inh: 3; E coli growth-1: 3; AddAB inh: 6; E coli growth-2: 0.66; Tat export inh: 2

What do the screens show for `N/C(=N/OC(=O)c1ccc(Cl)cc1)c1ncc([N+](=O)[O-])s1`?
phage Ecoli inh: 6; E coli growth-1: 6; AddAB inh: 19*; Tat export inh: -10; AddAB conf: 43*; RecBCD counter: 1; bact viab count: 1

What do the screens show for `O=C(/C=C/Nc1ccccc1)c1ccc(Cl)cc1Cl`?
phage Ecoli inh: 2; E coli growth-1: 1; AddAB inh: -2; E coli growth-2: 0.67; Tat export inh: 8

How did O=C(COC(=O)COc1ccccc1)Nc1ncc([N+](=O)[O-])s1 do in these assays?
phage Ecoli inh: 2; E coli growth-1: 7; AddAB inh: 13*; E coli growth-2: 0.59; Tat export inh: -10; AddAB conf: 33*; RecBCD counter: 5.7*; bact viab count: 15

Results for COc1ccc2c(CC(=O)OCC(=O)Nc3cccc(S(N)(=O)=O)c3)coc2c1 ?
phage Ecoli inh: 1; E coli growth-1: 96*; AddAB inh: 97*; E coli growth-2: 0.71; Tat export inh: -4; AddAB conf: -1; RecBCD counter: 1; bact viab count: -4

Results for CC(=O)Nc1cccc(C(C)=NNC(=O)c2ccc(NS(=O)(=O)c3cccs3)cc2)c1 ?
E coli growth-2: 0.67

How did CCN(C(=O)C1CCN(c2nc(-c3ccc(OC)cc3)no2)CC1)c1ccccc1 do in these assays?
phage Ecoli inh: 3; E coli growth-1: -1; AddAB inh: 2; E coli growth-2: 0.72; Tat export inh: 10

How did Cc1cc(N/N=C/c2ccc(O)cc2O)nc(-c2ccccc2O)n1 do in these assays?
E coli growth-1: 4; AddAB inh: 14*; Tat export inh: 1; AddAB conf: 17*; RecBCD counter: 7.1*; bact viab count: 9

What do the screens show for `COc1ccccc1C(=O)N/C(=C\c1ccccc1)C(=O)NC(C)C(=O)O` (centres undefined)?
phage Ecoli inh: 1; E coli growth-1: 72*; AddAB inh: 97*; Tat export inh: -1; AddAB conf: 1; RecBCD counter: -1; bact viab count: -4

Results for CC1(C)OC(=O)C(=NNc2ccccc2)C(=O)O1 ?
phage Ecoli inh: 1; E coli growth-1: -3; AddAB inh: 3; Tat export inh: -3

How did Fc1c(F)c(F)c(C=NNC(=S)Nc2cccnc2)c(F)c1F do in these assays?
E coli growth-2: 0.7
